# From PubChem
# TEAD-YAP block: TEAD-YAP interaction inhibition; hit rate 1.4% among 640,000; HEK-TIYL cells, TEAD-Gal4/YAP UAS-luciferase luminescence; inhibition, % at 9.12 µM; in the data active = inhibition above about 32%
# FBW7 activator: activators of human E3 ligase FBW7 | hit rate 0.13% among 650,000 | AlphaScreen FBW7–phospho-cyclin E peptide binding, activator screen | normalized activity (activation), % at 26.1 µM | AID 1259310; in the data active = normalized activity above about 1.9%;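 also: purified mutant Fbw7 with reduced substrate affinity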
# GPR151 activ: activators of human GPR151; activation, % at 11.2 µM; hit rate 1% among 650,000; PathHunter beta-arrestin GPR151 cells, luminescence; in the data active = activation above about 4.9%
# Target sequence (Q8TDV0 whole entry, looked up): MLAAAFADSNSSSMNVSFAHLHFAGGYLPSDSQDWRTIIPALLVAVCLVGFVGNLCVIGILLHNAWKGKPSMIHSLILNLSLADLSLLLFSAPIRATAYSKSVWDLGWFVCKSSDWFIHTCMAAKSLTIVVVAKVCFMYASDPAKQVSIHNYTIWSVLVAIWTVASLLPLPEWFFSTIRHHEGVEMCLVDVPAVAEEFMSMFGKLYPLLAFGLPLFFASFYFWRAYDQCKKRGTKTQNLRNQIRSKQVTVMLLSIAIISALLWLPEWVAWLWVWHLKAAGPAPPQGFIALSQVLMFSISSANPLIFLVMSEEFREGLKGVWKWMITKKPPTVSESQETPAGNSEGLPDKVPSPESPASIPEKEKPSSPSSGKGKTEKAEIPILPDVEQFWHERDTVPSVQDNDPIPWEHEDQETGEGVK
# MITF inh: blocks human microphthalmia-associated transcription factor | AlphaScreen MITF homodimerization, bead proximity signal | inhibition, % at 2.6 µM | hit rate 0.91% among 650,000 | AID 1259374; in the data active = inhibition above about 50%
# MITF inh conf: confirmation of human MITF inhibitors. shares compounds with MITF inh. AlphaScreen MITF homodimerization, biotin/His-MITF beads. inhibition, % at 2.6 µM. hit rate 16% among 4,700. AID 1259372;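 active = inhibition above a cutoff derived from the DMSO control wells, cut at about 28% in these data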;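 also: inhibitors lower the bead chemiluminescence by keeping MITF from dimerizing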
# AS interf ctr: counter-screen: compounds optically interfering with AlphaScreen | LysRS AlphaScreen counterscreen, signal interference, triplicate | inhibition, % at 2.6 µM | hit rate 7.6% among 4,700 | AID 1259376 | shares compounds with MITF inh;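 active = inhibition above a cutoff derived from the DMSO control wells, cut at about 30% in these data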
# Numbers stand for hits; n = inactive; x = no result shown. A selection: hits, their analogues and other compounds. The true share with any hit is near 3.4%.
SMILES,TEAD-YAP block,FBW7 activator,GPR151 activ,MITF inh,MITF inh conf,AS interf ctr
CC1CC(C)(C)Cc2c1sc(NC(=O)c1ccco1)c2C#N (centres undefined),n,n,n,84,n,n
COc1ccc(NC(=O)C(=O)NCC2CCCCC2)cc1,n,n,n,n,x,x
COCC(=O)N1CCN(Cc2nc3ccccc3[nH]2)CC1,n,n,n,58,n,n
CCCCOC(=O)c1ccc(NC(=O)CN(C)C2CCN(C)CC2)cc1,n,n,n,57.7,n,n
N#CC1=C(N)OC2=C(C(=O)CCC2)C1c1cn[nH]c1-c1ccc(F)cc1 (centres undefined),n,n,n,n,x,x
CCOC(C)C(=O)Nc1ncnc2nc[nH]c12 (centres undefined),n,n,n,n,x,x
O=C(CNCCN1CCOCC1)Nc1ccc(N2CCCC2)cc1,n,n,n,73,29,60
CCOc1ccc(NSc2ccccc2[N+](=O)[O-])cc1,n,n,n,n,x,x
Cc1ccccc1NC(=O)c1ccc(F)c(S(=O)(=O)N2CC(C)CC(C)C2)c1 (centres undefined),n,n,n,n,x,x
CCc1ccc(OCC(=O)Nc2cccc(C)n2)c(Br)c1,n,n,n,n,x,x
CN(C)CCCN(C(=O)c1ccc2c(c1)OCCO2)c1nc2c(F)cc(F)cc2s1,n,n,n,n,x,x
O=C(NCCN1CCOCC1)c1cccc(-n2ncc3cc(Nc4ccsc4Cl)ccc32)c1,n,n,n,n,x,x
CCOCCCNC(=O)c1ccc2c(c1)nc(C)n2-c1cc(C)ccc1OC,n,n,n,n,x,x
O=c1[nH]c(CN(CCO)Cc2nc3sccc3c(=O)[nH]2)nc2sccc12,n,n,n,78.1,46.5,100.3
CCC(C)NCCOc1ccc([N+](=O)[O-])c(C)c1 (centres undefined),n,n,n,n,x,x
CCCCCCCC1CCc2nc(-c3ccc(F)cc3)ccc2C1 (centres undefined),n,n,n,n,x,x
COC(=O)c1c(OCc2cccnc2)cc(=O)n2c1CCN(C(=O)C1CCCCC1)CC2,n,n,n,68.7,n,n
COC(=O)C1=CN(Cc2ccc(OC)c(OC)c2)C=C(C(=O)OC)C1c1ccc(OCc2ccccc2)c(OC)c1,n,n,n,n,x,x
O=C(O)CCC(=O)N1CCc2cc(S(=O)(=O)N3CCCC3)ccc21,n,n,n,n,x,x
c1ccc2c(-c3csc(NCC4CCCO4)n3)c[nH]c2c1 (centres undefined),n,n,n,n,x,x
CC(C)CC(=O)N1CCC(C2(CCc3ccccc3)NC(=O)N(CCN(C)C)C2=O)CC1 (centres undefined),n,n,n,n,x,x
COc1ccccc1N1CCN(C(=S)NCCN(C)C)CC1,n,n,n,76.8,n,n
CCOc1ccccc1OCCCNC(C)(C)C,n,n,n,n,x,x
COc1cc(-c2nc(Nc3ccccc3Cl)c3ccccc3n2)cc(OC)c1OC,n,n,n,n,x,x
COc1ccc(C)cc1NC(=O)C(C(C)C)N1C(=O)c2ccccc2C1=O (centres undefined),n,n,n,71,n,n
SMILES,TEAD-YAP block,FBW7 activator,GPR151 activ,MITF inh,MITF inh conf,AS interf ctr
Fc1ccc(NC(=S)N(Cc2ccccc2)Cc2ccco2)cc1Cl,n,n,n,n,x,x
CCOC(c1ccccc1)c1ccc2c(c1)CN(C(=O)Cc1c(C)noc1C)CCO2 (centres undefined),n,n,n,74.9,n,n
O=C1OC(c2cccc(I)c2)=N/C1=C\c1ccc(-c2cccc([N+](=O)[O-])c2)o1,n,n,n,n,x,x
COc1cc(CN2CCN(C(=O)CC(C)C)CC2)c([N+](=O)[O-])cc1OC,n,n,n,60,n,n
Cc1nc(N2CCOCC2)c2c(C)c(C(=O)Nc3cc(Sc4ccc(F)cc4)cc([N+](=O)[O-])c3)sc2n1,n,n,n,n,x,x
CC(=O)c1ccc(S(=O)(=O)N(CCCO)Cc2cc3cc(C)c(C)cc3[nH]c2=O)cc1,n,n,n,74,n,n
O=C(CNCc1ccccc1Cl)Nc1ccccc1N1CCCCC1,n,n,n,62.2,n,n
COc1ccc(C(=O)N2CCN(Cc3ccc(Cl)cc3)CC2)cc1OC,n,n,n,53,n,n
c1cc(-c2cc(NCCCn3ccnc3)nc(-c3ccncc3)n2)ccn1,n,n,n,71.5,33.8,42.3
Cc1ccc(-n2nc3c(c2NC(=O)c2c(F)cccc2F)CS(=O)(=O)C3)cc1,n,n,n,n,x,x
O=S(=O)(c1cccs1)N1CCN(CC(O)COc2ccccc2F)CC1 (centres undefined),n,n,n,66,n,n
O=[N+]([O-])c1cc2c(cc1CN1CCCCCC1)OCO2,n,n,n,51.6,n,n
CCOC(=O)c1sc2nc(CC(=O)OC)nc(Nc3cccc(OC)c3)c2c1C,n,n,n,n,x,x
Cc1ccccc1COc1cn(CC(=O)N2CCCC2)c(CO)cc1=O,n,n,n,n,x,x
Nn1c(SCC(=O)N2CCCCC2)nnc1-c1ccccc1,n,n,n,n,x,x
c1coc(CN2CCN(Cc3cccc4ccccc34)CC2)c1,n,n,n,76.2,n,n
O=C(CNCCCN1CCOCC1)Nc1ccc(N2CCCC2)cc1,n,n,n,54.3,n,n
CC(NC(=O)COc1ccccc1C(N)=O)c1ccc(Cl)cc1Cl (centres undefined),n,n,n,n,x,x
CN1CCN(CC(=O)c2ccccc2F)CC1,n,n,n,78.5,n,n
CC(=O)Nc1ccc(NC(=S)NC(=O)c2ccc(C)c([N+](=O)[O-])c2)cc1,n,n,n,n,x,x
c1ccc(-c2nc(NCCCn3ccnc3)cc(-c3cccnc3)n2)cc1,n,n,n,54,34,44
COCCn1nnnc1C(C(C)C)N1CCSCC1 (centres undefined),n,n,n,59.4,n,n
Cc1cc(NCc2ccccc2F)n2ncnc2n1,n,n,n,51,n,n
O=[N+]([O-])c1cc(CN2CCCC2)c2cccnc2c1O,n,n,n,99.5,106.1,100.6
CN(C)CCCNS(=O)(=O)c1ccc2c(c1)OCCO2,n,n,n,63,n,n
SMILES,TEAD-YAP block,FBW7 activator,GPR151 activ,MITF inh,MITF inh conf,AS interf ctr
O=C1Nc2c(I)cccc2C1=O,n,n,n,n,x,x
O=C(CN1C(=O)C2C3C=CC(C4CC34)C2C1=O)NC1(c2ccc(F)cc2)CCCC1 (centres undefined),n,n,n,n,x,x
O=C(NCCCn1ccnc1)c1ccc(OC2CCN(CCc3ccccc3)CC2)cc1,n,n,n,69,n,n
O=C(CNCc1ccccc1Cl)Nc1ccccc1N1CCOCC1,n,n,n,62,n,n
CCOc1ccc(CN2CCN(Cc3ccccc3[N+](=O)[O-])CC2)cc1,n,n,n,56,n,n
O=C(Nc1cc(Oc2ccc(F)cc2)cc([N+](=O)[O-])c1)c1nn2c(c1Cl)NC(c1ccccc1)CC2C(F)(F)F (centres undefined),n,n,n,n,x,x
CC(=O)Nc1ccc(C(=O)N2CCC(Cc3ccccc3)CC2)cc1,n,n,n,n,x,x
O=C(c1ccc(-c2cnn(-c3ccc(Cl)cc3)c2)nc1)N1CCOCC1,n,n,n,58,n,n
COc1cccc(CNCC(=O)NCc2ccc3c(c2)OCO3)c1,n,n,n,60,n,n
